In PubChem BioAssay AID624298 (National Center for Advancing Translational Sciences (NCATS), 2012):
Records with an inconclusive call do not appear. Where a call stands in place of a potency, no number is given. Active and inactive are the calls of the source. Calls come from the whole dose curve; as a rule, active = well fitted activation curve with a large enough effect; inconclusive = small, poorly fitted or top-dose-only effect; inactive = no such curve, though single readings can be large or run the other way.

Experiment: Activators of T cell receptors: Hit Validation
Conditions: primary human leukocytes, cytokine release by HTRF, 48 h, TCR-stimulated with anti-CD3 beads; series mostly up to 46.1 µM
Procedure, shortened: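 Primary human leukocytes incubated 48 hr with anti-CD3 beads plus compound, without co-stimulation. Secreted IL-2 quantified by HTRF (europium cryptate donor, d2 acceptor, 665 nm emission).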

Row | SMILES | Potency
1 | CC(=O)c1cccc(NC(=O)C(C)OC(=O)c2cccc(S(=O)(=O)N3CCN(C)CC3)c2)c1 (stereo unspecified) | inactive
2 | COc1cc(/C=C/C(=O)OCc2csc(CC(=O)Nc3ccc(C)cc3)n2)ccc1OCC#N | inactive
3 | COc1ccc(S(=O)(=O)Nc2ccc3cn[nH]c3c2)cc1[N+](=O)[O-] | inactive
4 | COc1ccc(CNC(=O)C[C@H]2C[C@H](C(=O)N3CCCCC3)[C@@]3(C)c4[nH]c5cc(-c6ccco6)ccc5c4CCN3C2=O)cc1OC | inactive
5 | O=C(Cc1cccs1)Nc1ccc(F)c(S(=O)(=O)N2CCOCC2)c1 | inactive
6 | CCOC(=O)c1sc(NC(=O)C2CC(=O)N(c3ccc4c(c3)OCCO4)C2)nc1C (stereo unspecified) | inactive
7 | Cc1ccc(NC2=CC(=O)C(=O)c3ccccc32)c(C)c1 | inactive
8 | COc1ccc(NC(=O)C2CC(=O)N(Cc3ccco3)C2)cc1Cl (stereo unspecified) | inactive
9 | CCN(CC)c1ccc(S(=O)(=O)N2CCOCC2)cc1NC(=O)COC(=O)/C=C/c1ccccc1 | inactive
10 | COc1cc(C)c(NC(=S)NCCCN2CCOCC2)cc1OC | inactive
11 | CN1C(=O)c2ccccc2Sc2ccc(NC(=O)N3CCOCC3)cc21 | inactive
12 | CC(=O)Nc1ccc(NC(=O)C(C)OC(=O)c2c(NC(C)=O)sc(C)c2C)cc1 (stereo unspecified) | inactive
13 | COc1cc(C(=O)OCCCN2CCCN(CCCOC(=O)c3cc(OC)c(OC)c(OC)c3)CC2)cc(OC)c1OC | inactive
14 | COc1ccc(Cl)cc1NC(=O)CN(C)C(=O)c1cn2ccccc2n1 | inactive
15 | COc1ccc(-n2c(=O)c(CCC(=O)NCCc3ccccc3F)nc3ccccc32)cc1 | inactive
16 | CN(CC(=O)Nc1ccc(N2CCOCC2)cc1)C(=O)c1ccc(CS(C)(=O)=O)cc1 | inactive

Row | SMILES | Potency
17 | O=C(COC(=O)C1CCN(c2ccc(C(F)(F)F)cn2)CC1)NCc1ccccc1 | inactive
18 | Cc1ccc(NC(=S)c2ccc(N(C)C)cc2)cc1 | inactive
19 | COc1cccc(CNC(=O)c2ccc(Cl)c(S(=O)(=O)N3CCOCC3)c2)c1 | inactive
20 | COc1cc(NC(=O)CN2CCN(S(=O)(=O)/C=C/c3ccccc3)CC2)cc(OC)c1OC | inactive
21 | Cc1ccc(C(=O)OCC(=O)NCc2ccco2)cc1C | inactive
22 | O=C(COC(=O)/C=C/c1cccc(Br)c1)Nc1cccc(S(=O)(=O)NC2=NCCC2)c1 | inactive
23 | CN(CC(=O)NCC(=O)Nc1ccc(F)cc1)C1CCS(=O)(=O)C1 (stereo unspecified) | inactive
24 | O=C(Cn1ncc(Cl)c(Cl)c1=O)NCC1CCCCC1 | inactive
25 | CCOC(=O)c1c(C)[nH]c(C(=O)OCC(=O)Nc2ccccc2)c1C | inactive
26 | N#Cc1ccccc1Sc1ccccc1C(=O)OCC(=O)NC12CC3CC(CC(C3)C1)C2 | inactive
27 | COc1ccccc1CC(=O)NNC(=O)CN(C)S(=O)(=O)c1ccc(Cl)cc1 | inactive
28 | Cc1cccc(NC(=O)c2sc3nc(N)c(C#N)cc3c2N)c1 | inactive
29 | CCOc1ccc(-c2nnc(-c3snc(-c4ccc(F)cc4)c3N=CN(C)C)o2)cc1 | inactive
30 | Cc1ccc(S(=O)(=O)N2CCC(C(=O)NNC(=O)c3ccccc3O)CC2)cc1C | inactive
31 | COc1cc2c(cc1O)CCN(C(=O)CSc1nncn1C)[C@@H]2C | inactive
